High-throughput results as filed in PubChem.
WRN helicase inh – qHTS for Inhibitors of WRN Helicase. Potency, µM (series often up to 114 µM), actives largely listed as inhibitors. 360,000 tested, 0.46% active. Bifunctional 3'-5' exonuclease/ATP-dependent helicase WRN (Homo sapiens), Q14191. WRN helicase unwinding, fluorescent forked duplex, kinetic; also: nearly all actives have a fitted effect of over 55% in size
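Kinetic red-fluorescence monitoring (525/598 nm) tracks WRN helicase activity after 100 nM fluorophore-quencher forked duplex and 2 mM ATP are added to 20 nM enzyme pretreated 15 min at room temperature with compound.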
USP1 inh – Inhibitors of USP1/UAF1: Primary Screen. recombinant USP1/UAF1, Ub-Rhodamine cleavage fluorescence. Potency, µM (series often up to 57.1 µM), actives largely listed as inhibitors. 390,000 tested, 0.23% active. AID 743255, 2014; also: nearly all actives have a fitted effect of over 60% in size
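Step one: compound is pinned into 1nM USP1/UAF1 in HEPES pH 7.8 buffer with TCEP. Step two: 15 min room-temperature incubation. Step three: Ub-Rho (150nM final) starts cleavage, tracked by fluorescence over six one-minute reads.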
PI5P4K alpha inh – qHTS for Inhibitors of phosphatidylinositol 5-phosphate 4-kinase (PI5P4K). PI5P4Kalpha enzyme, ADP-Glo luminescence, 60 min; stronger effect = lower value. max response, %. 330,000 tested, 1.2% active. AID 652105, 2013; active = max response of -50% or lower; inconclusive = between -30% and -50%; inactive = -30% or higher; also: value at the top dose of about 77 µM
Target sequence (P48426 whole entry, looked up): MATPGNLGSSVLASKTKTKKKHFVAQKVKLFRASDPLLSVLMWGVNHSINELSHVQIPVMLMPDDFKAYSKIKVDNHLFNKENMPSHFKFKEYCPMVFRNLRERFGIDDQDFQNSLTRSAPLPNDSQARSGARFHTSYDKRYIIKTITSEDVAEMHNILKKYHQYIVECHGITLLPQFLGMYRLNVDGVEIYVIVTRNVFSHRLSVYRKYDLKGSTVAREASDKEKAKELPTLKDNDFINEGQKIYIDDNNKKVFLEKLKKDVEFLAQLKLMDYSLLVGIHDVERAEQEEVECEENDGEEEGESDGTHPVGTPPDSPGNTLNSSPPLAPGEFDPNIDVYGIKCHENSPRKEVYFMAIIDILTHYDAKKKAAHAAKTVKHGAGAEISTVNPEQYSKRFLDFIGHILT
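Luminescence from ADP-Glo served as readout of PI5P4Kalpha activity in a qHTS format. Reaction: enzyme, substrate, compound, ATP at 5 microM final, 60 min at RT.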
USP2a block – qHTS Assay for Inhibitors of Ubiquitin-specific Protease USP2a Using CHOP2 as the Reporter. USP2 core, Ub-CHOP2 coupled fluorogenic reporter, 485/531. 330,000 tested, 0.01% active. Potency, µM (series often up to 38.3 µM), usual class: inhibitors. AID 463254, 2010
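Deubiquitinase activity read as fluorescence (485/531 nm) after Ub-CHOP2 cleavage activates the enterokinase reporter on its substrate; USP2 core 10nM, Ub-CHOP2 and substrate 25nM each, 30min compound preincubation then 60min RT; data normalized to NEM, curves fitted.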
PLK1 PBD block – qHTS for Inhibitors of PLK1-PDB (polo-like kinase 1 - polo-box domain): Primary Screen | Serine/threonine-protein kinase PLK1 (Homo sapiens), P53350 | Plk1 PBD binding of FITC phosphopeptide, fluorescence polarization | Potency, µM, hits mostly inhibitors | 360,000 tested, 2.8% active; also: series mostly up to about 57 µM; nearly all actives have a fitted effect of over 65% in size
Numbers stand for hits; . = inactive; ? = inconclusive; / = no result given; [ ] = another dose, or the depositor's remark. Compounds with a hit are over-represented: about 3.3% of the library has one in this group of screens. Unless noted, calls follow the shape of the dose curve; as a rule, active = well fitted curve in the direction sought with a large enough effect; inconclusive = small, poorly fitted or top-dose-only effect, or another doubt; inactive = no such curve, though single readings can be large; an effect the other way counts as inactive or inconclusive.

SMILES	WRN helicase inh	USP1 inh	PI5P4K alpha inh	USP2a block	PLK1 PBD block
Cc1ccc(Nc2nc(NCCO)nc3c2cnn3C)cc1Cl	.	.	/	.	18.9µM
COc1ccc(NC(=O)NCc2ccccc2F)cc1OC	.	.	.	.	.
Cc1ccc(NC(=O)c2cnc(SCC(=O)N3CCOCC3)n(C)c2=O)cc1C	/	.	/	/	/
Cc1ccc(O)c(C(CC(=O)NCC2(c3ccccc3)CCCC2)c2ccccc2)c1 (stereo unspecified)	/	.	/	/	/
Cc1nc(SCC(=O)O)c(C#N)c2c1CCCC2	44.7µM	.	?	.	?
CNCCOc1nc(N2CCOCC2)nc(C)c1[N+](=O)[O-]	.	.	.	.	.
CC1=C(c2ccc(F)cc2)S(=O)(=O)N=C1N1CCC(C(=O)NCCc2cccc(C)c2)CC1	/	.	/	/	/
NC(=O)c1c(N)sc2c1CCCC2	.	.	.	.	23.8µM
Cc1ccc(C2C3=C(CCCC3=O)Nc3[nH]c(=S)[nH]c(=O)c32)cc1 (stereo unspecified)	.	.	/	.	?
CCOC(=O)c1cc(C)n(-c2ccccc2)c1C	.	.	.	.	.
CCCCN(CC)Cc1ccc(CNC(=S)Nc2ccc(C)cc2Cl)o1	.	.	.	.	.
CSc1ccccc1OCc1cc(C(=O)N(C)CCn2nc(C)cc2C)no1	.	.	.	.	3.4µM
O=C(Nc1ccc2nc3n(c(=O)c2c1)CCCCC3)C(=O)N1CCN(c2ccc(F)cc2)CC1	.	.	.	.	6.7µM
CC(/C=C1\SC(=S)N(c2ccc(C(=O)O)cc2)C1=O)=C\c1ccccc1	?	.	-57	.	24µM
FC(F)(F)c1ccccc1NC(=S)Nc1cccc2cnccc12	.	.	.	.	30µM
COc1ccc(NC(=O)C2CCCCN2N)cc1OC (stereo unspecified)	.	.	.	.	27µM
CC1=NN2C(=N)/C(=C\c3cc(C)n(-c4ccccc4)c3C)C(=O)N=C2S1	.	.	.	.	.
CCCC[C@@H]1Cc2[nH][nH]c(=O)c2[C@H](c2ccc(C(C)C)cc2)O1	.	/	.	/	9.5µM
Cc1cc(C)c2nc(NCCCNC(=S)NCCCN(C)C)c(C#N)cc2c1	.	.	.	.	.
Cc1cc(F)ccc1NC(=O)CCS(=O)(=O)c1cc2c(cc1C)NC(=O)CO2	/	.	/	/	/
O=C(CN1C(=O)N/C(=C\c2ccccc2OCc2ccc(C(=O)O)cc2)C1=O)Nc1ccc(F)cc1	.	.	.	.	.
Cc1ccc(OCc2nc(-c3ccc(C(=O)NCCc4ccc(S(N)(=O)=O)cc4)cc3)oc2C)cc1	/	.	/	/	/
Cc1ccc(NC(=O)CSc2nccn2C2CCCC2)cc1	/	.	/	/	/
CCOc1ccc(C=NNc2ccc(S(=O)(=O)Nc3ccccc3C(=O)O)cc2[N+](=O)[O-])cc1OC	?	.	-74	.	?
O=C(c1ccc(-n2cnnn2)cc1)N1CCOCC1	.	.	.	.	.
SMILES	WRN helicase inh	USP1 inh	PI5P4K alpha inh	USP2a block	PLK1 PBD block
COc1ccc2c(CC(=O)OCC(=O)N3CCc4ccccc43)coc2c1	.	.	.	.	26.7µM
CCCCc1ccc(NC(=O)CSc2nnc3[nH]c(=O)cc(C)n23)cc1	/	.	/	/	/
COc1ccc(C)cc1-n1nnc(-c2nc(-c3ccccc3Cl)no2)c1N	/	.	/	/	/
Cc1cccc(-c2cc(C(=O)NCCCn3ccnc3)c3ccccc3n2)c1	/	/	/	.	/
COc1cc(OC)c(NC(=O)c2ccc3c(c2)N(Cc2ccc(C)cc2)CCS3)cc1Cl	/	.	/	/	/
COc1cc(/C=C/c2[nH]c(=O)[nH]c(=O)c2[N+](=O)[O-])cc([N+](=O)[O-])c1O	.[11.6 µM]	.	-84.3	.	.
COc1ccc(/C=C2/SC(=S)N(c3ccc(S(=O)(=O)Nc4nccs4)cc3)C2=O)cc1	?	?	-67	?	?
CCOC1=C2CN(S(=O)(=O)c3ccc(C)cc3)C(c3ccc(CC)cc3)CC2N(S(=O)(=O)c2ccc(C)cc2)C(c2ccc(CC)cc2)C1 (stereo unspecified)	.	/	.	/	.
COc1ccc(-c2nn(CC(=O)NCc3ccccc3)c3c2cnc2ccc(F)cc23)cc1	/	.	/	/	/
C#CCOCCOCCOCCNc1nc(N2CCN(C(=O)CCCCCCCCCCNC(=O)[C@H](CO)n3cc(CCCSC)nn3)CC2)nc(N2CCN(C(=O)CCCCCCCCCCNC(=O)[C@H](CO)n3cc(CCCSC)nn3)CC2)n1	.	.	.	.	.
CCCN(CC(=O)Nc1ccccc1C)C(=O)COC(=O)CSc1ccc([N+](=O)[O-])cc1	.	.	.	.	19µM
O=[N+]([O-])c1ccc(-[n+]2ccc3ccccc3c2)c([N+](=O)[O-])c1	.[11.6 µM]	?	?	.	24µM
Cc1ccc(S(=O)(=O)Nc2cccc(Oc3cnccn3)c2)cc1	.	.	.	.	26.7µM
O=C1CCCN2N=C(SCC(=O)Nc3ccc([N+](=O)[O-])cc3)SC2=N1	.	.	.	.	38µM
Cc1[nH]c(C)c(S(=O)(=O)Nc2cccc(Cl)c2C)c1C(=O)N1CCCCC1	.	.	.	.	30µM
COC(=O)c1ccc(NC(=O)CSc2ccc(-c3sc(-c4ccccc4)nc3C)nn2)cc1	/	.	/	/	/
FC(F)(F)c1ccccc1NC(=S)Nn1cnnc1	.	.	.	.	9.5µM
COc1cccc(C(=O)NNC(=O)C2CCCO2)c1 (stereo unspecified)	.	.	.	.	.
CC(C)C(=O)OCc1cn(-c2ccc(Cl)c(Cl)c2)nn1	.	.	?	.	21.2µM
COc1ccc(NC(=O)/C(C#N)=C/c2ccc(-c3ccccc3C(=O)O)o2)cc1	.	.	.	.	.
O=C(Nc1nc2ccc(F)cc2s1)C1CCN(S(=O)(=O)c2cc([N+](=O)[O-])ccc2Cl)CC1	.	.	?	.	.
CCOc1ccc(C(=O)Nc2c(C(=O)Nc3ccccc3OC)oc3ccccc23)cc1OCC	/	.	/	/	/
N=C1/C(=C\c2ccc(OC(=O)c3ccco3)cc2)C(=O)N=C2SC(N3CCCCC3)=NN12	.	.	-52	.	?
Cc1cccc(N2C(=O)c3ccc(C(=O)Nc4ccccn4)cc3C2=O)c1	.	.	.	.	.
O=c1[nH]n2c(=O)c3c([nH]c2c1N=Nc1cccc(C(F)(F)F)c1)CCCC3	.	?	.	.	?
SMILES	WRN helicase inh	USP1 inh	PI5P4K alpha inh	USP2a block	PLK1 PBD block
Cc1cccc2c1-c1sc(C(=O)N(C)c3cccc(C(F)(F)F)c3)cc1CO2	/	.	/	/	/
CCOc1ccc(/C=C/c2nc(C#N)c(N3CCN(c4ccc(OC)cc4)CC3)o2)cc1	/	.	/	/	/
CCc1ccc([C@@H]2CC=C(C(=O)O)[C@H](c3cccc(Cl)c3)N2S(=O)(=O)c2ccc(C)cc2)cc1	.	?	.	.	21.2µM
COc1ccc(-c2cc(C(=O)Nc3ccc(S(=O)(=O)Nc4onc(C)c4C)cc3)c3ccccc3n2)cc1	.[11.6 µM]	.	.	.	?
CC(C)CCNC(=O)C(c1ccc(O)cc1)N(C(=O)C1COc2ccccc2O1)c1cccc(O)c1 (stereo unspecified)	.	.	.	.	18.9µM
COc1cccc(C(C)=C2SC(=S)NC2=O)c1	.	.	-71	/	?
CC(C)CC(NC(=O)C(COCc1ccccc1)NC(=O)OC(C)(C)C)C(=O)NN (stereo unspecified)	.	.	.	.	27µM
CCOc1cc(/C=C2\SC(=S)N(C(C(=O)O)c3ccccc3)C2=O)ccc1O (stereo unspecified)	56.2µM	?	.	.	.
COC1=CC(=NCl)C=CC1=NCl	?	/	-62	/	13µM
